Screening results: PubChem, National Center for Advancing Translational Sciences (NCATS)
Rows were chosen to be rich in hits. Some 1.2% of all compounds tested hit in one or more screens of this group.
CtBP-E1A inh: qHTS Assay for Inhibitors of the CtBP/E1A Interaction; AlphaScreen GST-E1A/His-CtBP binding, 1536-well; active compounds read low; AID 651724, 2012; activity change, % (concentration not given with the values); 340,000 tested, 0.49% active; in the data active = activity change below about -65%; inconclusive = mostly about -30% to -63%
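Homogeneous bead-based format: GST-tagged E1A captured on glutathione donor beads, His-tagged CtBP on nickel acceptor beads; compounds precede bead addition by 2 h at 37 °C.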
USP2a block: qHTS Assay for Inhibitors of Ubiquitin-specific Protease USP2a Using CHOP2 as the Reporter. USP2 core, Ub-CHOP2 coupled fluorogenic reporter, 485/531. Ubiquitin carboxyl-terminal hydrolase 2 (Homo sapiens), O75604. 330,000 tested, 0.01% active. Potency, µM (titrated, usually from 38.3 µM), inactives show at the highest dose activity change, negative = inhibition, actives largely listed as inhibitors;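 note: potency is the fitted concentration of half-maximal effect; plate controls were DMSO wells for no effect and full inhibition by NEM control for full effect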
Target sequence (O75604 whole entry, looked up): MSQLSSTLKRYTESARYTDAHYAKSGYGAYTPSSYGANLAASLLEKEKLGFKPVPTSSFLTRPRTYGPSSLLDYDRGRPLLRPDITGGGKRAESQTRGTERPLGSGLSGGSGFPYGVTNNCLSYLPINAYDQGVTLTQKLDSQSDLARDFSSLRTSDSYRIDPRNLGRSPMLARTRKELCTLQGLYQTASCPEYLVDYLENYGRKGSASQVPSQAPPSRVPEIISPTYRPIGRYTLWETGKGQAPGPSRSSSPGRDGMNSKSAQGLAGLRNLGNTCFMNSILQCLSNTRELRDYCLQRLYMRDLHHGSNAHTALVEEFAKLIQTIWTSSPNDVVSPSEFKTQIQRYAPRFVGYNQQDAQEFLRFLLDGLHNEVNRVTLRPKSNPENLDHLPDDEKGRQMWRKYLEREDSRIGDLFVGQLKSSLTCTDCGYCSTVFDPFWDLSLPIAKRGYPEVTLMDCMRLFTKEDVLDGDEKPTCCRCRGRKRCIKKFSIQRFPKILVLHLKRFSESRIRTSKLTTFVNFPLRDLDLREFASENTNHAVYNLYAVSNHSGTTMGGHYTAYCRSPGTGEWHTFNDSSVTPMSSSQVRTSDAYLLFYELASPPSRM
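USP2 core (10nM final) preincubated 30min RT with compound in 20mM Tris-HCl pH 8.0, 2mM CaCl2, 2mM beta-mercaptoethanol, 0.05% CHAPS; 25nM Ub-CHOP2 plus 25nM reporter substrate added, fluorescence (Ex485/Em531) read after 60min.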
L3MBTL1 inh: qHTS Assay for the Inhibitors of L3MBTL1 | Potency, µM (titrated, usually from 57.1 µM), for the others: at the highest dose activity, negative = inhibition, most hits filed as inhibitors | 230,000 tested, 0.66% active | AlphaScreen L3MBTL1–H3K9me1 peptide binding; note: potency is the fitted concentration of half-maximal effect; nearly all actives have a fitted effect of over 60% in size
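Displacement of a biotinylated histone H3(1-15) peptide monomethylated at Lys9 (75 nM) from L3MBTL1 (50 nM) was measured by AlphaScreen after a 30 min room-temperature compound incubation; cefsulodin titration served as intraplate control.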
Six1-Eya2 inh: qHTS Assay for Inhibitors of the Six1/Eya2 Interaction. activity change, % (test concentration not listed). Homeobox protein SIX1 (Homo sapiens) + Protein phosphatase EYA2 (Homo sapiens), …. AlphaScreen GST-Six1/His-Eya2 binding, biochemical; active compounds read low. 360,000 tested, 0.56% active; in the data active = activity change below about -65%; inconclusive = mostly about -30% to -63%
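Compounds are tested against tagged Six1 and Eya2 proteins bridged by glutathione donor and nickel acceptor beads; after a one-hour incubation at 37 °C without light, AlphaScreen emission is recorded.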
uPA surface inh: qHTS for Inhibitors of Cell Surface uPA Generation | cell surface uPA generation assay, qHTS | Potency, µM (top dose mostly 38.3 µM), for the others: top-dose activity change, negative = inhibition, actives largely listed as inhibitors | 330,000 tested, 0.31% active | AID 540303, 2011; active = well fitted inhibition curve with a large enough effect; inconclusive = small, poorly fitted or top-dose-only effect; inactive = no such curve, though single readings can be large or run the other way; tested in mouse RAW 264.7 cells; note: potency is the fitted concentration of half-maximal effect; nearly all actives have a fitted effect of over 55% in size
Eya2 inh: qHTS Assay for Inhibitors of the Phosphatase Activity of Eya2; Protein phosphatase EYA2 (Homo sapiens), O00167; recombinant Eya2, OMFP fluorescence dephosphorylation (OMFP is methylfluorescein phosphate); Potency, µM (highest dose often 76.9 µM), inactives show top-dose activity, negative = inhibition, usual class: inhibitors; 330,000 tested, 0.006% active; AID 488837, 2010; note: potency is the fitted concentration of half-maximal effect
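Eya2 protein (added as 0.2 uM solution) was preincubated with compound for 10 min at ambient temperature in 50 mM HEPES pH 7.5, 50 mM NaCl, 5 uM MgCl2, 0.05% BSA, 1 mM DTT. OMFP (added at 50 uM) then reacted 10 min; fluorescence read at 485/525 nm.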
* = called active by the depositor; ? = inconclusive; . = no result given; [ ] = another dose, or the depositor's remark. Unless noted, calls come from the whole dose curve; as a rule, active = well fitted curve in the direction sought with a large enough effect; inconclusive = small, poorly fitted or top-dose-only effect, or another doubt; inactive = no such curve, though single readings can be large; an effect the other way counts as inactive or inconclusive. Unless noted, % is set by controls: 0 for no effect and ±100 for the full control effect.

SMILES	CtBP-E1A inh	USP2a block	L3MBTL1 inh	Six1-Eya2 inh	uPA surface inh	Eya2 inh
COc1ccc(/C=N/NC(=O)c2cc(-c3ccccc3)nc3ccccc23)c(C(=O)O)c1OC	2.0	3.2%	.	0.8	-5.0%	6.3%
O=C(CSc1nnc(-c2cccnc2)o1)Nc1nccs1	?	1.1%	-0.7%	-71.5*	3.8%	-12.0%
C[C@H](CO)N1C[C@H](C)[C@@H](CN(C)C(=O)Nc2ccccc2)Oc2ccc(NC(=O)Nc3ccc4c(c3)OCO4)cc2C1=O	-65.0*	1.7%	-25.6%	?	2.3%	-21.0%
COc1cc(/C=C2/C(C)=C(C#N)c3nc(N)c(C#N)c(C)c32)ccc1OCC(=O)O	.	1.4%	?	?	2.6%	-19.4%
CNc1nc(-c2ccc3c(c2)CCN3C(=O)c2cccc(F)c2)cs1	-9.9	-2.4%	.	-5.8	7.08µM*	9.3%
Cc1ccc(/C=c2/sc3n(c2=O)CCCN=3)o1	-0.8	-0.8%	-6.2%	-1.6	-1.9%	-20.1%
CSCCC(NC(=O)c1ccco1)C(=O)NCC(c1ccccc1)N(C)C (centres undefined)	0.1	2.3%	6.9%	0.0	8.3%	-3.0%
Cc1cccc(CCN2C(N(C)C)=NC[C@@H]2CC(C)C)c1	8.4	3.3%	6.8%	5.0	?	-21.4%
O=C(Sc1cccc2cccnc12)c1ccccc1Br	.	1.7%	.	.	.	21.5%
O=[N+]([O-])c1nn(-c2ccc(Cl)cc2)n(O)c1=NCc1ccncc1	-0.9	-1.6%	.	-4.8	12.6µM*	-12.3%
O=C(N/N=C/c1cc2c3c(c1O)CCCN3CCC2)c1ccccc1O	-66.1*	-2.0%	?	-90.2*	-7.7%	12.0%
Cc1c(CC(=O)NCC(=O)O)c(=O)oc2cc3c(cc12)CCC(C)(C)O3	.	-7.7%	.	-6.8	-1.1%	-20.7%
Cc1cc(C(=O)COc2cccc3cccnc23)c(C)n1C	?	?	11.2µM*	?	-3.8%	41.4%
CCCNC(=O)CCc1cc(C(C)(C)C)c(O)c(C(C)(C)C)c1	.	1.8%	-4.9%	-6.5	11.2µM*	-16.2%
Cc1ccccc1NCc1ccc(O)c2ncccc12	-94.7*	3.9%	?	-90.7*	-20.6%	-8.6%
CC(=O)Nc1ccc(C(=O)Nc2nc(-c3ccccn3)cs2)cc1	-90.9*	-5.3%	-44.2%	-81.4*	-5.3%	11.8%
CCC(=O)N(c1nnc(SCC(=O)Nc2ccccc2Cl)s1)C1CC1	5.4	-0.3%	7.5%	1.0	-25.2%	2.0%
COc1cc(C(C[N+](=O)[O-])c2c(N)n(C)c(=O)n(C)c2=O)ccc1O (centres undefined)	4.4	10.7%	5.9%	3.6	-16.3%	18.3%
Cc1ccc(CN2CCN(/N=C/C=C/c3ccccc3[N+](=O)[O-])CC2)cc1	-75.8*	1.2%	?	?	-1.1%	-9.9%
O=C(Nc1cccc(C(F)(F)F)c1)c1ccc2nc(-c3ccco3)c(-c3ccco3)nc2c1	?	-5.5%	.	-76.8*	4.8%	-0.1%
COC(=O)C1C(=O)c2c([nH]c(C(=O)OCC3CCCO3)c2C)CC1C (centres undefined)	0.0	1.5%	2.1%	-1.0	12.6µM*	-10.6%
O=C(CSc1ccc2nnc(-c3ccccn3)n2n1)Nc1nccs1	-88.0*	4.2%	.	-81.2*	14.8%	-2.7%
O=C(Cn1nnc(-c2ccccc2F)n1)N1CCCCC1	10.8	2.2%	-2.2%	-0.3	?	-7.3%
CCCNC(=O)c1cc2c(c(-c3cccc(-c4ccccc4F)c3)n1)[C@@H](CCO)N(C(=O)CC1CC1)C2	5.8	.	.	-5.2	.	.
O=C(O)c1ccccn1	-66.0*	2.3%	14.1µM*	?	12.4%	3.5%
SMILES	CtBP-E1A inh	USP2a block	L3MBTL1 inh	Six1-Eya2 inh	uPA surface inh	Eya2 inh
O=C(COc1ccc([N+](=O)[O-])cc1)Nc1nc(-c2ccccn2)cs1	-91.7*	1.8%	?	-78.8*	-9.5%	-3.9%
COc1ccc(-c2[nH]ncc2N=Nc2ccccc2)cc1	?	4.4%	-4.6%	-19.4	-4.2%	-9.4%
Oc1ccc(/C=N/n2c(-c3ccco3)csc2=Nc2cccnc2)c(O)c1	-92.8*	4.7%	-7.9%	-92.5*	6.2%	-1.2%
O=C(NCC1CCCCC1)c1cc(-c2cc(F)ccc2OCC2CCCO2)n[nH]1 (centres undefined)	5.3	.	.	-0.7	.	.
Cc1ccnc(NC(c2ccccc2)c2ccc3cccnc3c2O)c1 (centres undefined)	-88.3*	.	.	-77.7*	-14.1%	.
COC(CN(C)C(=O)c1ccc2c(c1)NC(=O)c1ccccc1S2)OC	.	0.9%	.	2.5	-12.9%	-2.3%
COc1cc(OC)c(OC)cc1/C=N/NC(=O)C[n+]1ccccc1	2.7	2.3%	7.3%	5.2	6.3%	-0.5%
CCN(CC)S(=O)(=O)c1ccc(N/N=C(\C)c2ccc(OC)cc2O)nc1	.	0.0%	.	?	5.62µM*	?
COC(=O)C1CCN(C2=C(NS(=O)(=O)c3ccc(Cl)cc3)C(=O)c3ccccc3C2=O)CC1	-78.8*	-5.6%	?	-67.0*	-0.9%	6.0%
Cc1cc2nc(-c3ccc[nH]c3=O)n(Cc3ccc(F)cc3)c2cc1C	-6.5	2.5%	.	-4.4	-1.1%	0.4%
Cc1ccc(C)c(N2CCN(S(=O)(=O)c3cc4c(cc3Cl)NC(=O)CO4)CC2)c1	6.3	-1.9%	3.8%	0.6	4.0%	3.6%
Cc1cccc(OCc2nnc(SCC(=O)Nc3ccc(N4CCOCC4)cc3)o2)c1	-2.6	-0.2%	.	0.7	-0.3%	-4.7%
CC(C)(C)c1cc(C(=O)N2CCc3ccccc3C2)ccn1	4.0	-2.0%	.	3.6	7.94µM*	-9.2%
COc1cccc(N2CC(C(=O)Nc3nnc(SCC(=O)Nc4ccc(NC(C)=O)cc4)s3)CC2=O)c1 (centres undefined)	-6.2	2.1%	.	-28.1	0.1%	-0.3%
COc1ccccc1NC(=O)c1nc(S(=O)(=O)Cc2ccccc2)ncc1Cl	1.7	3.9%	.	3.9	-5.2%	-0.4%
O=C(Nc1nc(-c2ccccn2)cs1)c1ccccc1-n1cnnn1	-98.1*	-0.6%	20µM*	-90.6*	-11.9%	-5.0%
Oc1ccc(CNc2ccc(F)cc2)c2cccnc12	-90.5*	-1.9%	31.6µM*	-89.8*	-3.0%	17.3%
